Bioassay records from PubChem.
TrxR1 substrate – substrates of rat thioredoxin reductase 1; O89049; purified TrxR1 substrate turnover, NADPH consumption readout; Potency, µM (top dose mostly 114 µM), for the others: at the top dose activity change, negative = substrate turnover; 390,000 compounds, 0.01% hits; AID 588456; also: nearly all actives have a fitted effect of over 50% in size
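Rat TrxR1, dispensed at 90 nM, was prereduced with 400 uM NADPH (final) for 5 min at ~22 deg C, then incubated with compound 15 min before 400 uM selenite. A first-read NADPH fluorescence drop versus no-compound background flagged substrates.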
GCN5L2 inh – inhibitors of human GCN5L2 histone acetyltransferase; Q92830; GCN5L2 HAT assay, ThioGlo1 CoA-SH fluorescence; Potency, µM (doses to about 58.9 µM), for the others: at the top dose activity change, negative = inhibition, usual class: inhibitors; 390,000 compounds, 0.21% hits; AID 504327
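Preincubate 20nM GCN5L2 with compound 15 min, RT → add 50uM ThioGlo1 + 75uM H3(1-25) + 70uM acetyl-CoA → read fluorescence 0 and 20 min. Primary qHTS; fluorescent artifacts likely.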
VDR inhibitor – inhibitors of human vitamin D receptor; P11473; VDR-SRC2-3 peptide fluorescence polarization, 2 h; Potency, µM, for inactives: max response, negative = inhibition, most hits filed as inhibitors; 400,000 compounds, 0.93% hits
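Fluorescence polarization assay of small-molecule disruption of VDR binding to coregulator peptide SRC2-3. Compounds and controls pin-transferred, then read after 2 h incubation at ambient room temperature.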
Sfp inh – inhibitors of Bacillus subtilis Sfp phosphopantetheinyl transferase. Biochemical Sfp PPTase activity, qHTS. Potency, µM, for inactives: largest response in the series, negative = inhibition, hits mostly inhibitors. 310,000 compounds, 3.5% hits;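 also: the enzyme is Sfp with the accession as filed and its product quenches rhodamine fluorescence; 0% = enzyme reaction without inhibitor and -100% = no enzyme wells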
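Buffer: 50 mM Hepes-Na pH 7.6, 10 mM MgCl2, 0.01% Nonidet P-40, 0.01% BSA. Enzyme 15 nM, pre-exposed to compound 15 min; substrates then added and fluorescence change tracked over 30 min.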
TrxR1 inh – rat TrxR1 inhibition; O89049; recombinant rTrxR1, NADPH fluorescence consumption, selenite substrate; Potency, µM (top dose mostly 114 µM), inactives show top-dose activity change, negative = inhibition, most hits filed as inhibitors; 390,000 compounds, 1% hits; AID 588453; also: nearly all actives have a fitted effect of over 65% in size
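Rat TrxR1 (90 nM in the dispensed reagent) was pre-reduced with 400 uM NADPH for 5 min at room temperature, then incubated with compound for 15 min. After 400 uM selenite was added, NADPH fluorescence (Ex 340/Em 450 nm) was followed for 8 min.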
GLS inhibitor – glutaminase GLS (human) inhibition; O94925; GLS enzymatic activity, qHTS titration; Potency, µM (top dose mostly 45.5 µM), for the others: top-dose activity change, negative = inhibition, usual class: inhibitors; 410,000 compounds, 0.21% hits; AID 624170
Target sequence (O94925 whole entry, looked up): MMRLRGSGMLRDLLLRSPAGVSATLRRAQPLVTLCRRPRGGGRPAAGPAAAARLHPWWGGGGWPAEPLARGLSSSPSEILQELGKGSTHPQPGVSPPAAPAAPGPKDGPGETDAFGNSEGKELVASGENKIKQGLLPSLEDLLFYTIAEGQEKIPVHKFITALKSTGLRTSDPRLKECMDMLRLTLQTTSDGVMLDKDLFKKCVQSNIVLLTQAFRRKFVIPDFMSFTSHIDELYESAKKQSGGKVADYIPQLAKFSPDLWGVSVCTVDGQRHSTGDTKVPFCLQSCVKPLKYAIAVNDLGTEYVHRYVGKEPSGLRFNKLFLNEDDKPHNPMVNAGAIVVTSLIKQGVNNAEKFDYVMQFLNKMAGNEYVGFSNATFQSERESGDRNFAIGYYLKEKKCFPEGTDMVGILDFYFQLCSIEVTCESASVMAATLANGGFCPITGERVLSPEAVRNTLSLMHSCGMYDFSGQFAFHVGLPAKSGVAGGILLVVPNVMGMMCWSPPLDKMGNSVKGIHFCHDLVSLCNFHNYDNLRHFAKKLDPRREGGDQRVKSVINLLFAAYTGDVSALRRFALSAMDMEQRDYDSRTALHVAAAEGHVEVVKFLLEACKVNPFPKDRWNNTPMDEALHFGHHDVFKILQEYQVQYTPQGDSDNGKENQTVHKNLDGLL
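hKGA in 45 mM KH2PO4 (pH 8.2), 0.02% Tween-20 with compound, then 1mM L-Glutamine (stock as added) plus glutamate oxidase/HRP/Amplex red coupling mix. Fluorescence read initially and after 30 min at RT; signal change reflects glutamate formation.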
* marks the source's active call; other numbers are inactive results; ? = inconclusive; . = no result given; [ ] = remark or other dose. Compounds with a hit are over-represented: about 3.8% of the library has one in this group of screens. Calls follow the shape of the dose curve; as a rule, active = well fitted curve in the direction sought with a large enough effect; inconclusive = small, poorly fitted or top-dose-only effect, or another doubt; inactive = no such curve, though single readings can be large; an effect the other way counts as inactive or inconclusive. Unless noted, % is scaled to controls: 0 for no effect and ±100 for the full control effect; potency is read from the fitted curve at half-maximal effect.

SMILES | TrxR1 substrate | GCN5L2 inh | VDR inhibitor | Sfp inh | TrxR1 inh | GLS inhibitor
COc1cc(C(=S)N2CCCC2)cc(OC)c1OC | -1% | 2% | -3% | 50µM* | 29% | -1%
Cc1ccc2nc(/C(C#N)=C/c3ccc(-c4ccc(F)cc4F)o3)[nH]c2c1 | 1% | -3% | -13% | . | 3% | -10%
CCCOc1ccc(/C=C/C(=O)Nc2ccc([N+](=O)[O-])cc2)cc1 | 5%[57.1 µM] | -9% | -15% | 13% | 13%[11.4 µM] | 38%
CCN(CC)C(=O)CSc1nc(C)cc(-c2cccs2)c1C#N | 10% | -14% | 2% | 40µM* | 4% | 4%
NNC(=O)c1cn2ccccc2n1 | 1% | -13% | -4% | 79µM* | -4% | 12%
Nc1ccc(C(=O)OCC(=O)Nc2ccc3c(c2)OCO3)cc1[N+](=O)[O-] | 1% | -3% | -2% | 11% | 15% | 5%
COc1ccc(C2=Nn3c(nnc3-c3ccccc3C)SC2)cc1OC | . | . | . | 5% | . | .
c1ccc2c(Nc3ccc4c(c3)OCCO4)c3c(nc2c1)CCCC3 | -18%[57.1 µM] | -9% | 9% | 50µM* | 1%[57.1 µM] | -23%
O=C(CN1C(=O)COc2ccccc21)c1ccc(Cl)cc1 | -7% | 0% | 4% | -1% | 0% | -2%
O=c1c2c(nc3cc(-c4ccccc4Cl)[nH]n13)CCS2 | -3% | 1% | 11% | 22µM* | 2% | 19%
CC1(C)Cc2c(c(-c3ccco3)nc3sc4c(NCCCO)ncnc4c23)CO1 | 23% | -3% | -21% | 7.9µM* | 7.9µM* | -8%
CC1=C(C(=O)Nc2ccccc2)C(c2ccccc2[N+](=O)[O-])NC(=O)N1 (stereo not drawn) | -1% | -3% | 1% | 20µM* | 3% | 11%
CNC(=S)N1CCn2cccc2C1c1ccc(F)cc1 (stereo not drawn) | -1% | -6% | 1% | 56µM* | 5%[57.1 µM] | -7%
CCN1CCN(c2cc(=O)n(C3CCCCC3)c(=O)[nH]2)CC1 | 10%[57.1 µM] | 0% | -12% | 20% | -1%[57.1 µM] | 7%
Cc1nn2c(N)csc2nc1=O | . | 0% | . | 50µM* | . | .
COc1cc(C2CC(=O)N3CN(c4ccccc4C)CSC3=C2C#N)cc(OC)c1OC (stereo not drawn) | . | ? | . | 2.8µM* | . | .
COc1cccc(CNc2ncn[nH]2)c1OCc1ccc(F)cc1 | -5% | 4% | -1% | 12% | 5%[57.1 µM] | 0%
O=C(COC(=O)c1ccc([N+](=O)[O-])o1)NC1CCS(=O)(=O)C1 (stereo not drawn) | -7% | -14% | -8% | -1% | 3.5µM* | 5%
O=C(c1cc(-c2ccccc2O)on1)N1CCc2ccccc2C1 | 4%[57.1 µM] | -7% | -9% | -7% | 9%[57.1 µM] | 3%
NC(=O)c1c(NC(=O)c2cnccn2)sc2c1CCCC2 | 0% | 1% | 15% | 40µM* | 10%[57.1 µM] | -5%
CC(C(=O)O)N1C(=O)c2ccccc2C1=O (stereo not drawn) | 9% | -5% | 5% | 13% | 9% | -1%
Cc1sc2nc(-c3cccs3)nc(N3CCCN(C)CC3)c2c1C | . | -14% | . | 56µM* | . | .
C=CCSc1nc2ccccc2n2cnnc12 | -4% | 6% | 14% | -2% | -2% | -5%
COc1cc(OC)c(C2CC(=O)Nc3ccc4ccccc4c32)cc1OC (stereo not drawn) | -7% | 5% | ? | . | 0% | 2%
Cc1ccc(N/N=C/c2c(C)c(C#N)c(=O)n(C)c2O)cc1C | -9%[57.1 µM] | -14% | ? | 13µM* | -58% | ?
N#CC1CN(Cc2ccccc2)CN(Cc2ccccc2)C1 | -4% | -2% | 0% | 12% | 12% | -3%
COc1ccc(-c2nn(C)c(=O)c3ccccc23)cc1CNC(=O)c1ccco1 | 8%[57.1 µM] | 1% | 1% | 6% | 10%[57.1 µM] | -2%
C/C=C(\C)C(=O)O[C@H]1C[C@@]2(C)CCC(C(C)C)C2(O)CC[C@@]1(C)O (stereo partly drawn) | . | . | -2% | 11% | . | .
